Measurements published in PubChem BioAssay (NCI).
The panel holds about 79,000 compounds, 15% with a hit somewhere; the sample as a whole holds those more often. Activity calls are given as the source filed them. Cut-off read from the data, not from the text of the source: active = growth inhibition above about 70%; inactive = the rest.

What was measured:
[1] = NCI Yeast Anticancer Drug Screen. Data for the rad52 strain (AID 147);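 note: 0% = growth of vehicle-treated control cultures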; conditions: S. cerevisiae rad52 mutant growth inhibition, stronger effect = higher value
Procedure, shortened: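 Genetically altered yeast (DNA damage repair defect) treated with compound; inhibition calculated relative to vehicle.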

[2] = NCI Yeast Anticancer Drug Screen. Data for the wt1 strain (AID 149);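 note: 0% = growth of vehicle-treated wt1 cultures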; conditions: S. cerevisiae wt1 strain (SPY 50644) growth inhibition, stronger effect = higher value
Procedure, shortened: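 wt1 strain grown with compound or vehicle; inhibition taken from the growth difference.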

[3] = NCI Yeast Anticancer Drug Screen. Data for the rad50EPP+ strain (AID 151);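 note: 0% = growth of vehicle-treated control cultures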; conditions: S. cerevisiae rad50 mutant strain, stronger effect = higher value
Procedure, shortened: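 Strain rad50EPP+; compound exposure; % growth inhibition vs vehicle.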

[4] = NCI Yeast Anticancer Drug Screen. Data for the rad50 strain (AID 155);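 note: 0% = growth of vehicle-only cultures of the same strain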; conditions: S. cerevisiae rad50 strain growth inhibition, stronger effect = higher value
Procedure, shortened: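 DNA repair mutant yeast, compound exposure, growth read-out; inhibition is taken relative to vehicle.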

[5] = NCI Yeast Anticancer Drug Screen. Data for the mec2-1 strain (AID 157); conditions: S. cerevisiae mec2-1 strain, stronger effect = higher value
Procedure, shortened: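 Cells of the genetically defined mec2-1 yeast strain are incubated with test compound. Inhibition of growth is calculated against vehicle-treated controls.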

[6] = NCI Yeast Anticancer Drug Screen. Data for the rad14 strain (AID 159);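 note: 0% = growth of vehicle-treated control cultures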; conditions: S. cerevisiae rad14 strain growth inhibition, stronger effect = higher value
Procedure, shortened: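 DNA repair-defective yeast, compound-exposed; % growth inhibition derived by comparison with vehicle-treated controls.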

[7] = NCI Yeast Anticancer Drug Screen. Data for the sgs1 mgt1 strain (AID 161);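 note: 0% = growth of cultures given vehicle only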; conditions: S. cerevisiae sgs1 mgt1 strain, stronger effect = higher value
Procedure, shortened: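 Inhibition of yeast growth, normalised to vehicle-treated controls, is reported for a strain bearing genetic alterations in DNA damage repair.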

[8] = NCI Yeast Anticancer Drug Screen. Data for the CLN2oe strain (AID 163);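 note: 0% = growth of vehicle-only control cultures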; conditions: S. cerevisiae CLN2oe strain, stronger effect = higher value
Procedure, shortened: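 Strain altered in cell-cycle control, incubated with compound; growth compared to solvent-treated controls.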

[9] = NCI Yeast Anticancer Drug Screen. Data for the cln2 rad14 strain (AID 165);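 note: 0% = growth equal to vehicle treated cultures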; conditions: S. cerevisiae cln2 rad14 strain, stronger effect = higher value
Procedure, shortened: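 The screen exposed genetically defined yeast (cln2 rad14) to test compounds and scored growth inhibition relative to vehicle-treated controls.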

[10] = NCI Yeast Anticancer Drug Screen. Data for the bub3 strain (AID 167); conditions: S. cerevisiae bub3 mutant strain, stronger effect = higher value
Procedure, shortened: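 In this screen, a yeast mutant lacking normal mitotic checkpoint function is challenged with compound. Relative growth versus vehicle gives the inhibition value.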

[11] = NCI Yeast Anticancer Drug Screen. Data for the mlh1 strain (AID 171);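 note: 0% = growth of vehicle-treated control cultures of the same strain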; conditions: S. cerevisiae mlh1 strain growth inhibition, stronger effect = higher value
Procedure, shortened: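 Yeast screen: mutant strain plus compound, growth scored against vehicle control wells.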

[12] = NCI Yeast Anticancer Drug Screen. Data for the sgs1 strain (AID 173);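 note: 0% = growth of vehicle-only control cultures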; conditions: S. cerevisiae sgs1 mutant, stronger effect = higher value
Procedure, shortened: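 Inhibition of yeast growth served as the measure. The mutant strain was treated with each compound, and growth was normalised to cultures receiving vehicle alone.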

[13] = NCI Yeast Anticancer Drug Screen. Data for the mlh1 rad18 strain (AID 175); conditions: S. cerevisiae mlh1 rad18 strain growth inhibition, stronger effect = higher value
Procedure, shortened: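 Compound-treated yeast growth, normalised to vehicle controls. Strain bears defined DNA repair mutations.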

[14] = NCI Yeast Anticancer Drug Screen. Data for the rad18 strain (AID 177); conditions: S. cerevisiae rad18 mutant growth inhibition, stronger effect = higher value
Procedure, shortened: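 Inhibition values reflect reduced yeast growth compared with vehicle-treated controls, using a strain engineered with a DNA damage repair defect.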

[15] = NCI Yeast Anticancer Drug Screen. Data for the wt2 strain (AID 169);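 note: 0% = growth of vehicle-treated yeast cultures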; conditions: S. cerevisiae wt2 strain growth inhibition, stronger effect = higher value
Procedure, shortened: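 Steps: yeast strain treated with compound; growth recorded; inhibition calculated relative to cultures given vehicle alone.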

[16] = NCI Yeast Anticancer Drug Screen. Data for the mgt1 strain (AID 153); conditions: S. cerevisiae mgt1 mutant growth inhibition, stronger effect = higher value
Procedure, shortened: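 Read-out: yeast growth inhibition vs vehicle control. Strain mgt1, drawn from a panel altered in DNA damage repair or cell cycle control.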

[17] = at 5.0 µM (retest, dose inferred, filed as 0.5)
[18] = at 50.0 µM (retest, dose inferred, filed as 5.0)

Measured: growth inhibition

Clc1ccc(C(c2ccc(Cl)cc2)N2CCNCC2)cc1
inactive: [1]; at 1.2 µM 2% | [1]; at 3.7 µM -3% | [1]; at 11.0 µM -1% | [1]; at 33.0 µM 46% | [2]; at 1.2 µM 5% | [2]; at 3.7 µM 6% | [2]; at 11.0 µM 3% | [2]; at 33.0 µM 29% | [3]; at 1.2 µM 1% | [3]; at 3.7 µM 5% | [3]; at 11.0 µM 5% | [3]; at 33.0 µM 3% | [3]; at 100.0 µM -1% | [4]; at 1.2 µM -3% | [4]; at 3.7 µM -1% | [4]; [17] 38% | [4]; at 11.0 µM 6% | [4]; at 33.0 µM 67% | [5]; at 1.2 µM -19% | [5]; at 3.7 µM -19% | [5]; at 11.0 µM -10% | [5]; at 33.0 µM 49% | [6]; at 1.2 µM -36% | [6]; at 3.7 µM -30% | [6]; at 11.0 µM -41% | [7]; [17] -35% | [8]; at 1.2 µM -1% | [8]; at 3.7 µM -2% | [8]; at 11.0 µM 1% | [8]; at 33.0 µM 18% | [9]; [17] 61% | [10]; at 1.2 µM 1% | [10]; at 3.7 µM 3% | [10]; [17] 12% | [10]; at 11.0 µM 12% | [11]; at 1.2 µM -35% | [11]; at 3.7 µM -34% | [11]; at 11.0 µM -34% | [11]; at 33.0 µM 49% | [12]; at 1.2 µM -26% | [12]; at 3.7 µM -33% | [12]; at 11.0 µM -34% | [12]; at 33.0 µM 41% | [13]; [17] 45% | [14]; at 1.2 µM 3% | [14]; at 3.7 µM -7% | [14]; at 11.0 µM 4% | [14]; at 33.0 µM 65%
active: [1]; at 100.0 µM 98% | [2]; at 100.0 µM 98% | [4]; [18] 95% | [4]; at 50.0 µM 92% | [4]; at 100.0 µM 97% | [5]; [17] 70% | [5]; [18] 96% | [5]; at 50.0 µM 93% | [5]; at 100.0 µM 98% | [6]; at 33.0 µM 71% | [6]; at 100.0 µM 98% | [7]; [18] 98% | [8]; at 100.0 µM 92% | [9]; [18] 88% | [10]; at 33.0 µM 71% | [10]; [18] 96% | [10]; at 100.0 µM 94% | [11]; at 100.0 µM 98% | [12]; at 100.0 µM 98% | [13]; [18] 96% | [13]; at 50.0 µM 92.3% | [14]; at 100.0 µM 98%

BrC/C=C/C[P+](c1ccccc1)(c1ccccc1)c1ccccc1
active: [1]; at 11.0 µM 96% | [1]; at 33.0 µM 98% | [1]; at 100.0 µM 99% | [2]; at 11.0 µM 94% | [2]; at 33.0 µM 98% | [2]; at 100.0 µM 98% | [3]; at 100.0 µM 91% | [5]; at 11.0 µM 96% | [5]; at 33.0 µM 98% | [5]; at 50.0 µM 92.9% | [5]; at 100.0 µM 99% | [7]; at 50.0 µM 92% | [8]; at 11.0 µM 94% | [8]; at 33.0 µM 98% | [8]; at 100.0 µM 99% | [9]; at 50.0 µM 87.7% | [10]; at 11.0 µM 94% | [10]; at 33.0 µM 98% | [10]; at 50.0 µM 88.7% | [10]; at 100.0 µM 98% | [15]; at 11.0 µM 95% | [15]; at 33.0 µM 98% | [15]; at 100.0 µM 99% | [11]; at 11.0 µM 83% | [11]; at 33.0 µM 98% | [11]; at 100.0 µM 99% | [12]; at 11.0 µM 95% | [12]; at 33.0 µM 98% | [12]; at 100.0 µM 99% | [13]; at 50.0 µM 87.7% | [14]; at 11.0 µM 96% | [14]; at 33.0 µM 98% | [14]; at 100.0 µM 98%
inactive: [1]; at 1.2 µM 8% | [1]; at 3.7 µM 27% | [2]; at 1.2 µM 4% | [2]; at 3.7 µM 9% | [3]; at 1.2 µM -12% | [3]; at 3.7 µM -14% | [3]; at 11.0 µM -8% | [3]; at 33.0 µM 45% | [5]; at 1.2 µM 5% | [5]; at 3.7 µM 12% | [5]; [17] 23% | [5]; [18] 23% | [7]; [17] 18% | [7]; [18] 18% | [8]; at 1.2 µM -3% | [8]; at 3.7 µM 10% | [9]; [17] 47% | [9]; [18] 47% | [10]; at 1.2 µM -5% | [10]; at 3.7 µM -7% | [10]; [17] 18% | [10]; [18] 18% | [15]; at 1.2 µM 3% | [15]; at 3.7 µM 9% | [11]; at 1.2 µM -5% | [11]; at 3.7 µM 1% | [12]; at 1.2 µM 4% | [12]; at 3.7 µM 10% | [13]; [17] 43% | [13]; [18] 43% | [14]; at 1.2 µM 9% | [14]; at 3.7 µM 33%

c1cncc(C(Nc2cccc3cccnc23)Nc2cccc3cccnc23)c1
active: [4]; at 33.0 µM 76% | [4]; at 50.0 µM 75.8% | [4]; at 100.0 µM 81%
inactive: [2]; at 1.2 µM 0% | [2]; at 3.7 µM 0% | [2]; at 11.0 µM 1% | [2]; at 33.0 µM 2% | [2]; at 100.0 µM 0% | [3]; at 1.2 µM 1% | [3]; at 3.7 µM 14% | [3]; at 11.0 µM 31% | [3]; at 33.0 µM 47% | [3]; at 100.0 µM 55% | [16]; at 1.2 µM 4% | [16]; at 3.7 µM 1% | [16]; at 11.0 µM 3% | [16]; at 33.0 µM -70% | [16]; at 100.0 µM -45% | [4]; at 1.2 µM -103% | [4]; at 3.7 µM 52% | [4]; [17] 25% | [4]; at 11.0 µM 61% | [4]; [18] 44% | [5]; at 1.2 µM 2% | [5]; at 3.7 µM 1% | [5]; [17] -26% | [5]; at 11.0 µM 5% | [5]; at 33.0 µM 12% | [5]; [18] -2% | [5]; at 50.0 µM 44.8%
